Among the test systems are HCT-15 colon; HT29 colon; SNB-75 CNS; SNB-19 CNS; U251 CNS; PC-3 prostate; SK-MEL-5 melanoma; UACC-62 melanoma; LOX IMVI melanoma; SK-MEL-28 melanoma.
What all share (experiment): NCI-60 one-dose screen, 48 h (100 = growth as untreated, 0 = no growth, -100 = all killed)
Common to all, as to conditions: 10 µM unless noted

This is part of a sample that, as a whole, favours compounds with a hit. Of some 83,000 tested, about 20% had one in any assay.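 Note: values are percent growth. 100 is the growth of untreated cells, values between 100 and 0 indicate rising inhibition; between -100 and 0 indicates cell death.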 A number with no mark means an inactive call. The source made the active and inactive calls. The calls were made as follows: active = growth percent below 10; inactive = the rest.

`Oc1c(C(Nc2cccc3ccccc23)c2ccccc2)ccc2cccnc12` (stereo not given): the growth was 28.1% with HCT-15 colon; 29.3% in the assay on HT29 colon; 72.2% in the assay with SNB-75 CNS; 51.7% in the assay on SNB-19 CNS; 20.6% in the assay on U251 CNS; 38.1% in the assay with PC-3 prostate. Besides, the growth was 43.9% in the assay with SK-MEL-5 melanoma, 14.7% with UACC-62 melanoma, 15.3% in the assay with LOX IMVI melanoma and 57.6% in the assay on SK-MEL-28 melanoma.

Consider `CCN1C(=O)/C(=C/N2N=C(c3ccc(Cl)cc3)CC2c2ccc(OC)cc2)SC1=S` (stereo not given), for which the growth was 87.8% with HCT-15 colon; 79.8% in the assay with HT29 colon; 82.8% in the assay on SNB-75 CNS; 92.9% in the assay with SNB-19 CNS; 81.9% with U251 CNS; 78.6% in the assay with PC-3 prostate. Besides, the growth with SK-MEL-5 melanoma was 99.4%; with UACC-62 melanoma, 70.8%; with LOX IMVI melanoma, 84.5%; with SK-MEL-28 melanoma it was 103%.

Regarding `CC(=O)O[C@H]1CC[C@]2(C)[C@H]3CC=C4[C@@H]5CC(C)(C)CC[C@]5(C(=O)OCC(COC(=O)C(Cl)Cl)(COC(=O)C(Cl)Cl)NC(=O)C(Cl)Cl)CC[C@@]4(C)[C@]3(C)CC[C@H]2C1(C)C`, the growth in the assay with HCT-15 colon is 46.7%; in the assay with HT29 colon it was 8.55% (active); in the assay with SNB-75 CNS, 85.9%; with SNB-19 CNS it was 90.4%; with U251 CNS, 45.1%; with PC-3 prostate, 22.7%. Further, the growth in the assay with SK-MEL-5 melanoma was 71.9%; in the assay on UACC-62 melanoma, 84.4%; with LOX IMVI melanoma it was 65.9%; in the assay with SK-MEL-28 melanoma, 87.3%.

As for `CCN(CC)CC(=O)Nc1c(C)ccc(N)c1C`, the growth was 97.1% with HCT-15 colon; 91.7% with HT29 colon; 91.7% in the assay on SNB-75 CNS; 100% in the assay on SNB-19 CNS; 96.1% with U251 CNS; 97.5% in the assay on PC-3 prostate. Besides, the growth in the assay with SK-MEL-5 melanoma was 99.6%; in the assay with UACC-62 melanoma it was 97.6%; in the assay with LOX IMVI melanoma it was 96.4%; with SK-MEL-28 melanoma it was 107%.

Consider `CCN1C(=O)N(CC)C2C1NC(=O)N2/N=C/C=C/c1ccccc1` (stereo not given), for which the growth in the assay on HCT-15 colon was 26.9%; in the assay with HT29 colon it was 14.6%; in the assay on SNB-75 CNS, 30.8%; with SNB-19 CNS, 47.3%; in the assay on U251 CNS, 38.8%; in the assay with PC-3 prostate it was 34.6%. In addition, the growth in the assay with SK-MEL-5 melanoma was 18%; in the assay on UACC-62 melanoma, 20.6%; with LOX IMVI melanoma it was 32.9%; in the assay with SK-MEL-28 melanoma it was 53.2%.

Turning to `CNC1=C([N+](=O)[O-])C(c2ccccc2O)C(C#N)=C(c2cccs2)O1` (stereo not given), the growth with HCT-15 colon was 88.5%; in the assay with HT29 colon, 105%; in the assay with SNB-75 CNS it was 84.2%; with SNB-19 CNS, 102%; in the assay with U251 CNS, 91.5%; in the assay on PC-3 prostate, 97.7%. For the same molecule, the growth was 97% with SK-MEL-5 melanoma, 89.3% in the assay on UACC-62 melanoma, 87.3% in the assay with LOX IMVI melanoma and 93.3% with SK-MEL-28 melanoma.

Regarding `CCN(CC)CCNC(=O)n1cc(-c2ccncc2)c(-c2cc(Cl)cc(OC)c2)n1`, the growth was 86% with HCT-15 colon; 31.3% with HT29 colon; 48% with SNB-75 CNS; 76.5% with SNB-19 CNS; 75.4% with U251 CNS; 79.8% in the assay on PC-3 prostate. The growth with SK-MEL-5 melanoma is 84.8%; with UACC-62 melanoma it was 70.3%; in the assay with LOX IMVI melanoma it was 78.7%; with SK-MEL-28 melanoma it was 91.3%.

Take `Clc1ccccc1CNc1c2ccccc2nc2ccccc12`: the growth in the assay with HCT-15 colon is 13.6%; in the assay with HT29 colon, 5.54% (active); in the assay with SNB-75 CNS it was 43.1%; with SNB-19 CNS it was 25.8%; in the assay on U251 CNS, 23.2%; in the assay with PC-3 prostate, 17.1%. The growth in the assay with SK-MEL-5 melanoma was 41.8%; in the assay on UACC-62 melanoma it was 41%; with LOX IMVI melanoma, 4.83% (active); in the assay with SK-MEL-28 melanoma, 50.5%.

Regarding `COc1ccc2c(c1)C1=NN(C(=O)CO)[C@H](c3ccc(OC(F)(F)F)cc3)[C@@H]1CC2`, the growth in the assay on HCT-15 colon was 84.7%; with HT29 colon, 92.3%; in the assay on SNB-75 CNS, 90.3%; in the assay on SNB-19 CNS, 93.4%; in the assay on U251 CNS, 87.3%; in the assay on PC-3 prostate it was 72.9%. For the same molecule, the growth in the assay on SK-MEL-5 melanoma is 83.4%; with UACC-62 melanoma, 76.3%; in the assay on LOX IMVI melanoma it was 88.7%; in the assay with SK-MEL-28 melanoma, 121%.

Regarding `O=C(Nc1cccc(-n2ccc3c(NC(=O)c4ccccc4)nccc32)c1)c1ccc(N2CCOCC2)c(C(F)(F)F)c1`, the growth in the assay on HCT-15 colon was 14.1%; in the assay on HT29 colon it was 2.15% (active); in the assay on SNB-75 CNS it was -12.5% (active); in the assay with SNB-19 CNS, 43.3%; in the assay on U251 CNS it was 15.5%; in the assay with PC-3 prostate, 23.7%. The growth in the assay on SK-MEL-5 melanoma is -68.6% (active); with UACC-62 melanoma, 40.1%; in the assay on LOX IMVI melanoma, 9.86% (active); with SK-MEL-28 melanoma, 32.8%.

For `O=C(/C=C/c1ccc(F)cc1)N1CCN(C(=O)/C=C/c2ccc(C(F)(F)F)cc2)CC1`, the growth was 104% in the assay with HCT-15 colon; 101% with HT29 colon; 119% with SNB-75 CNS; 103% in the assay with SNB-19 CNS; 107% in the assay with U251 CNS; 117% in the assay with PC-3 prostate. Moreover, the growth in the assay with SK-MEL-5 melanoma is 98.9%; with UACC-62 melanoma, 96.6%; with LOX IMVI melanoma, 111%; in the assay with SK-MEL-28 melanoma it was 106%.

With `CCn1c(=O)c(C(=O)NCCCO)c(O)c2ccccc21`, the growth in the assay with HCT-15 colon is 103%; with HT29 colon it was 109%; with SNB-75 CNS it was 96.8%; in the assay on SNB-19 CNS, 102%; with U251 CNS, 98.1%; in the assay with PC-3 prostate, 101%. The growth with SK-MEL-5 melanoma was 94.2%; with UACC-62 melanoma it was 94.4%; with LOX IMVI melanoma it was 98.5%; in the assay on SK-MEL-28 melanoma, 118%.

In the case of `C(=Nc1ccc(-c2ccc(N=Cc3ccccc3)cc2)cc1)c1ccccc1`, the growth with HCT-15 colon was 106%; in the assay with HT29 colon, 93.9%; with SNB-75 CNS it was 83.4%; with SNB-19 CNS it was 107%; with U251 CNS, 98.3%; with PC-3 prostate it was 80.3%. Further, the growth in the assay on SK-MEL-5 melanoma was 105%; with UACC-62 melanoma, 93.7%; in the assay with LOX IMVI melanoma, 105%; in the assay with SK-MEL-28 melanoma it was 99.9%.

Source of the values: PubChem BioAssay (NCI).
